Experiment [1] can be described thus: Counterscreen for APE1 Inhibitors: Fluorescent Dye Displacement Validation Assay (AID 1707). Note: potency is the fitted concentration of half-maximal effect. The gist of the method:
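ThO 250 nM + dsDNA 50 nM (THF abasic site, 5'-TAMRA), Tris-HCl pH7.5/50mM NaCl/2 mM MgCl2/0.01% Tween-20; compounds pin-transferred; ex 480/em 540 nm endpoint. Neutral = no compound; no-DNA ThO wells = negative control.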
In general terms: The purpose of a counterscreen is to sort out artefacts and off-target activity.

Experiment [2] addresses Endonuclease 4 (Escherichia coli (strain K12)) (UniProt P0A6C1). Briefly: Counterscreen for APE1 Inhibitors: qHTS Validation Assay for Inhibitors of Endonuclease IV (AID 1708). The gist of the method: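 E. coli EndoIV at 2 nM final, preincubated 15 min at room temperature with compound, then 50 nM TAMRA/BHQ-2 THF abasic-site duplex added. Buffer: 50 mM Tris-HCl pH 7.5, 50 mM NaCl, 2 mM MgCl2, 1 mM DTT, 0.01% Tween-20. Kinetic fluorescence increase, third minus first read.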

The nature of experiment [3]: qHTS for differential inhibitors of proliferation of Plasmodium falciparum line 7G8 (AID 1815;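 note: parasite growth measured after three days of incubation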; note: potency is the fitted concentration of half-maximal effect). (Quantitative high-throughput screening tests each substance at several concentrations.)
A short description of experiment [4]: qHTS for differential inhibitors of proliferation of Plasmodium falciparum line GB4 (AID 1816).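 Note: parasite growth measured after 72 h incubation.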 Note: potency is the fitted concentration of half-maximal effect. The conditions noted are these: Potency: Plasmodium falciparum GB4 proliferation inhibition.
Experiment [5] is described as follows: qHTS for differential inhibitors of proliferation of Plasmodium falciparum line 3D7 (AID 1876).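 Note: parasite growth measured after three days of culture.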
Experiment [6] in a line: qHTS for differential inhibitors of proliferation of Plasmodium falciparum line D10 (AID 1877).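 Note: parasites grown with compound for 72 h before DNA staining.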 Note: potency is the fitted concentration of half-maximal effect.
Experiment [7] can be described thus: qHTS for differential inhibitors of proliferation of Plasmodium falciparum line Dd2 (AID 1882). Note: nearly all actives have a fitted effect of over 65% in size. Note: potency is the fitted concentration of half-maximal effect. The note with it: Potency: Plasmodium falciparum Dd2 proliferation inhibition. Summed up:
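Dd2-infected erythrocytes (0.3% parasitemia, 2.5% hematocrit final) incubated with compound 72 h at 37 C, 5% CO2; lysed with saponin/Triton buffer containing SYBR Green I, incubated overnight in the dark, then read by fluorescence (485/535 nm). Normalized to 0.29 uM artemisinin and DMSO.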

Experiment [8] is described as follows: qHTS for differential inhibitors of proliferation of Plasmodium falciparum line W2 (AID 1883).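 Note: parasites grown with compound for 72 h before lysis and staining.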 Note: potency is the fitted concentration of half-maximal effect. The conditions noted are these: Potency: Plasmodium falciparum W2 proliferation inhibition.
Experiment [9] in a line: qHTS for differential inhibitors of proliferation of Plasmodium falciparum line HB3 (AID 1886).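 Note: parasites grown with compound for 72 h before SYBR Green readout.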 Note: potency is the fitted concentration of half-maximal effect. The conditions noted are these: Potency: Plasmodium falciparum HB3 proliferation inhibition.
The target of experiment [10] is Ferritin light chain (Equus caballus) (UniProt P02791). As to the kind of experiment: qHTS Validation Assay for Identification of Novel General Anesthetics (AID 2323). Note: series mostly up to about 77 µM. The gist of the method: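 Competitive displacement of profluorescent 1-aminoanthracene (1-AMA, 50% saturated solution in PBS) from 10 uM horse-spleen apoferritin. Compounds incubated 10 min at room temperature; fluorescence read at 380 nm excitation/535 nm emission, normalized to free 1-AMA and complex, fitted with four-parameter Hill equation.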
Sequence of Ferritin light chain (Equus caballus) (P02791 2-175 limits assumed): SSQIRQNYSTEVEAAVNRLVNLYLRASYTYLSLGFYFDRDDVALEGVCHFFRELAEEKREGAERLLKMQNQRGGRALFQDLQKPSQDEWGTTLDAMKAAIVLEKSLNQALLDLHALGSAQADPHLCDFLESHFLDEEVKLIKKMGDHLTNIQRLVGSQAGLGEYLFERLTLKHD

Experiment [11] addresses ATP-dependent DNA helicase Q1 (Homo sapiens) (UniProt P46063). Briefly: qHTS Validation Assay for Inhibitors of RecQ-Like Dna Helicase 1 (RECQ1) (AID 2353). Summed up: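 50 nM RECQ1T1 preincubated 15 min with compound in Tris pH 8.0 buffer with MgCl2, DTT, Tween-20 and 2.5 ug/ml poly(dI-dC); started with 200 nM TAMRA/BHQ-2 forked duplex and 2 mM ATP. Unwinding read as fluorescence (525/598 nm), two reads 2 h apart.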

Experiment [12] can be described thus: Cytometric Cell-Based qHTS for Inhibitors of the mTORC1 Signaling Pathway in MEF (Tsc2-/-, p53-/-) Cells (AID 2660).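 Note: percent of cells above a phospho-rpS6 to PI ratio cutoff in each well; series mostly up to about 38 µM.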 Summed up:
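Percent of cells positive for normalized phospho-S6 staining is reported, with the cutoff set from rapamycin (7.5 nM) versus DMSO wells. Tsc2-/-, p53-/- MEFs received compound for 24 hrs.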

Experiment [13] in a line: High Content Imaging Cell-Based qHTS for Inhibitors of the mTORC1 Signaling Pathway in MEF (Tsc2-/-, p53-/-) Cells (AID 2666).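 Note: percent of cells scored positive for phospho-rpS6 Ser235/236 immunostaining by imaging.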 Summed up:
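Phospho-rpS6 (Ser235/236) immunofluorescence, normalized and scored as % positive cells using rapamycin and DMSO controls, was read in empty-vector Tsc2-/-, p53-/- MEFs after 24 h compound exposure at 37 C; propidium iodide counted cells.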

The nature of experiment [14]: High Content Imaging Cell-Based qHTS for Inhibitors of the mTORC1 Signaling Pathway in MEF Cells (AID 2667).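 Note: Tsc2-/- p53-/- MEFs stably re-expressing wild-type Tsc2 exposed 24 h; series mostly up to about 38 µM.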 The gist of the method: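 WT MEFs (Tsc2-/-, p53-/- re-expressing Tsc2), in DMEM + 10% FBS, were treated with compound for 24 h at 37 C. Cells were then fixed and stained for phospho-rpS6 Ser235/236 with propidium iodide as cell count. Values are % positive cells, with thresholds set against rapamycin-treated cells.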

The nature of experiment [15]: Cytometry Cell-Based qHTS for Inhibitors of the mTORC1 Signaling Pathway in MEF cells (AID 2668).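 Note: Tsc2-/- p53-/- mouse embryonic fibroblasts stably re-expressing wild-type Tsc2; percent cells positive for phospho-rpS6 Ser235/236 relative to propidium iodide stain; series mostly up to about 38 µM.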 The gist of the method:
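WT MEFs (Tsc2-/-, p53-/- stably re-expressing WT Tsc2) in DMEM + 10% FBS received compounds 24 hrs after plating, for 24 hrs at 37 degree Celsius. Fixed cells stained with Alexa-488 anti-phospho-rpS6 Ser235/236 and propidium iodide; laser-scanning cytometry read-out.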

A short description of experiment [16]: Validation screen for inhibitors of Lassa infection (AID 463096; calls by dose curve; note: potency is the fitted concentration of half-maximal effect).
A short description of experiment [17]: Validation screen for small molecules that induce DNA re-replication in MCF 10A normal breast cells (AID 463097). Note: nearly all actives have a fitted effect of over 60% in size. The gist of the method:
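Readout: Hoechst nuclear fluorescence intensity, 405 ex / 500-530 em, by scanning plate imager; re-replication scored as increase in nuclei with elevated DNA content. Cells exposed to compound 48 hr, 37 C, 5% CO2 beforehand.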

In experiment [18] the target is Ubiquitin carboxyl-terminal hydrolase 2 (Homo sapiens) (UniProt O75604). Briefly: qHTS Validation Assay for Inhibitors of Ubiquitin-specific Protease USP2a Using CHOP2 as the Reporter (AID 463106). Summed up: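 USP2 core (10 nM final) was preincubated with compound 30 min at RT in pH 8.0 Tris/CaCl2/beta-ME/CHAPS buffer. Ub-CHOP2 and reporter substrate (25 nM final each) were then added, with fluorescence (Ex 485/Em 531) read after 60 min. Data were normalized to NEM full inhibition and fitted to concentration-response curves.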
Sequence of Ubiquitin carboxyl-terminal hydrolase 2 (Homo sapiens) (O75604 whole entry, looked up): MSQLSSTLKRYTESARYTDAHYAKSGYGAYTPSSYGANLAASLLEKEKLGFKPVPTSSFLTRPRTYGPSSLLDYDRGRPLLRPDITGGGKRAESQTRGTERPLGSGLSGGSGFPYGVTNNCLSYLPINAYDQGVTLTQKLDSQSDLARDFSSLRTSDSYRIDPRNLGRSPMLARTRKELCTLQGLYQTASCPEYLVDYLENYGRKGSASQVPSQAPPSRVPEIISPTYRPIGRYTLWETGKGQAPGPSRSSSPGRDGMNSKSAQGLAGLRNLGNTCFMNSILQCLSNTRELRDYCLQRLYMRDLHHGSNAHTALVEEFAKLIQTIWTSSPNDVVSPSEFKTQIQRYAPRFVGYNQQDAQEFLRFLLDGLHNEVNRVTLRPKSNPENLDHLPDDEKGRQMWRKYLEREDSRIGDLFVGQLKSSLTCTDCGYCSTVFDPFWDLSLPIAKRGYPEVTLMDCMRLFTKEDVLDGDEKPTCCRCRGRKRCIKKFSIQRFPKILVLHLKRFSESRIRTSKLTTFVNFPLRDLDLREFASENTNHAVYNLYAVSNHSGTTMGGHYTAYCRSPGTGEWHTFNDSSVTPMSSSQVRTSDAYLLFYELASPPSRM

In experiment [19] the target is DNA repair nuclease/redox regulator APEX1 (Homo sapiens) (UniProt P27695). Briefly: qHTS Validation Assay for Inhibitors of the Human Apurinic/apyrimidinic Endonuclease 1 (APE1) (AID 1705;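 note: TAMRA fluorescence gain over two minutes as APE1 cuts a quenched THF abasic duplex; series mostly up to about 57 µM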). Summed up: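 Human APE1 was preincubated with compound for 15 min at room temperature, then 50 nM (final) THF-abasic double-stranded DNA substrate bearing 5'-TAMRA and 3'-BHQ-2 was added. Incision-driven fluorescence rise (ex 525/em 598 nm) was read kinetically.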
Sequence of DNA repair nuclease/redox regulator APEX1 (Homo sapiens) (P27695 whole entry, looked up): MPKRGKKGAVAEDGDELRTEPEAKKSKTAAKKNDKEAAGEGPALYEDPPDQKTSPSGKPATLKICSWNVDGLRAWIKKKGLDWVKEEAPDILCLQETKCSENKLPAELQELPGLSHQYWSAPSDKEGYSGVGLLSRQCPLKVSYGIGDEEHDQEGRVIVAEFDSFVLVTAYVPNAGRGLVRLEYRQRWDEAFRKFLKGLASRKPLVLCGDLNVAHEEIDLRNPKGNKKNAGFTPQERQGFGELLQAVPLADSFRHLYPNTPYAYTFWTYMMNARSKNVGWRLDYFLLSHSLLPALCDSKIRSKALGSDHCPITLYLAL

Inconclusive results are not listed. Calls of active or inactive are those of the source. Unless noted, calls come from the whole dose curve; as a rule, active = well fitted curve in the direction sought with a large enough effect; inconclusive = small, poorly fitted or top-dose-only effect, or another doubt; inactive = no such curve, though single readings can be large; an effect the other way counts as inactive or inconclusive.

Sequence of ATP-dependent DNA helicase Q1 (Homo sapiens) (P46063 whole entry, looked up): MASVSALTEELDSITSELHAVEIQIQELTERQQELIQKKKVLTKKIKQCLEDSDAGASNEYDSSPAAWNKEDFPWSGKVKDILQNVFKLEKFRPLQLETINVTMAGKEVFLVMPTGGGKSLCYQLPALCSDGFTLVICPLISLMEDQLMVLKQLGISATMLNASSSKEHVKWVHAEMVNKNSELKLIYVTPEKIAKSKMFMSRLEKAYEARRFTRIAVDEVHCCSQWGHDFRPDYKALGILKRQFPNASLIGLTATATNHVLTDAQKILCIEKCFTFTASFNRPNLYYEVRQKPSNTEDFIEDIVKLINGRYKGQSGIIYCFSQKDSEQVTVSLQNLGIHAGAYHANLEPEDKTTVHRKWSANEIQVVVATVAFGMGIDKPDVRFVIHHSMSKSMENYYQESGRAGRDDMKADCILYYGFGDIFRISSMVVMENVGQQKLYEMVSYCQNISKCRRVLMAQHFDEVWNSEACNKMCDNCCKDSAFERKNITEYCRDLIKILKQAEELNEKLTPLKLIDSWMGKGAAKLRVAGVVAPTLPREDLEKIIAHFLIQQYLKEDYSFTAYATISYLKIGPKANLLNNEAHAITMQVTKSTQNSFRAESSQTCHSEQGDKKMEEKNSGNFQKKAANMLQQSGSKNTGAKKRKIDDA

Turning to `CCCN1CCO[C@@H]2c3cc(O)ccc3OC[C@H]21`, the Potency entry in experiment [1], in [2], in experiment [3], in experiment [4], in experiment [5] and in [6] was “inactive” throughout. The Potency entry in experiment [7], in experiment [8], in experiment [9], in experiment [12], in experiment [13] and in experiment [14] was “inactive” in each case. The Potency entry in experiment [15], in experiment [16], in experiment [17] and in experiment [18] was “inactive” each time. The result in [10] and in [11] was inactive.

Take `CC[C@@H]1C(=O)OC[C@@H]1Cc1cncn1C`: the Potency entry in experiment [1], in experiment [2], in experiment [3], in experiment [4], in experiment [5] and in experiment [6] was “inactive” throughout. Besides, the Potency entry in experiment [7], in experiment [9], in [16] and in [17] was “inactive” in each case. The compound was classed as inactive in experiment [10] and in experiment [11].

As to `COc1ccc2c(c[n+](C)c3c4cc5c(cc4ccc23)OCO5)c1OC`, the Potency was 14.1 µM (active) in [1]; 14.1 µM (active) in [3]; 14.1 µM (active) in experiment [4]; 11.2 µM (active) in experiment [7]; 12.6 µM (active) in [8]; 10 µM (active) in [16]. For the same compound, the Potency entry in experiment [2], in [13], in [14] and in experiment [15] was “inactive” in each case. The call in [10] and in experiment [11] was inactive.

Take `CCCN(CCC)C1CCc2ccc(O)cc2C1` (stereo not given): the Potency result in [19], in experiment [1], in [12], in experiment [13], in [14] and in experiment [15] was “inactive” throughout. The Potency result in [16], in experiment [17] and in experiment [18] was “inactive” in each case. Besides, the Potency was 8.91 µM (active) in experiment [3]; 11.2 µM (active) in experiment [4]; 10 µM (active) in [6]; 7.94 µM (active) in experiment [8]; 11.2 µM (active) in experiment [9]. In addition, the compound was called inactive in experiment [10] and in experiment [11].

Take `CNCCc1c[nH]c2ccc(O)cc12`: the Potency result in experiment [1], in [2], in experiment [3], in experiment [4], in [5] and in [6] was “inactive” each time. Further, the Potency entry in [7], in experiment [8], in experiment [9], in experiment [12], in experiment [13] and in experiment [14] was “inactive” in each case. The Potency result in experiment [15], in experiment [16] and in experiment [17] was “inactive” in each case. The outcome in experiment [10] and in experiment [11] was inactive.

On to `O=C1CCCN1CC#CCN1CCCC1`, for which the Potency entry in [19], in experiment [1], in experiment [2], in experiment [3], in experiment [4] and in experiment [5] was “inactive” in each case. For the same compound, the Potency entry in experiment [6], in experiment [7], in [8], in experiment [9], in [12] and in experiment [13] was “inactive” each time. Moreover, the Potency result in [14], in experiment [15], in experiment [16] and in [17] was “inactive” throughout. Further, the call in [10] and in [11] was inactive.

Consider `NC(=O)CN1CC(O)CC1=O` (stereo not given), for which the Potency result in experiment [1], in [2], in experiment [3], in experiment [4], in experiment [5] and in [6] was “inactive” each time. In addition, the Potency result in experiment [7], in experiment [8], in experiment [12], in experiment [13], in [14] and in [15] was “inactive” each time. Also, the Potency result in experiment [16] and in experiment [17] was “inactive” throughout. The Potency in experiment [9] was 2.82 µM (active). Besides, the result in experiment [10] and in [11] was inactive.

The values above are taken from PubChem BioAssay (NCATS).
